Measurements as given in PubChem BioAssay.
The source made the active and inactive calls. No rule for the calls is given here.

target: Pantothenate synthetase (Mycobacterium tuberculosis (strain ATCC 25618 / H37Rv)) (UniProt P9WIL5); test: Recombinant Mtb pantothenate synthetase (PanC) inhibitors, coupled enzyme, confirmatory (AID 375); conditions: coupled enzyme assay; at 10 µM, stronger effect = higher value;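 also: 0% = full reaction with vehicle and 100% = no enzyme background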
Sequence (P9WIL5 whole entry, looked up): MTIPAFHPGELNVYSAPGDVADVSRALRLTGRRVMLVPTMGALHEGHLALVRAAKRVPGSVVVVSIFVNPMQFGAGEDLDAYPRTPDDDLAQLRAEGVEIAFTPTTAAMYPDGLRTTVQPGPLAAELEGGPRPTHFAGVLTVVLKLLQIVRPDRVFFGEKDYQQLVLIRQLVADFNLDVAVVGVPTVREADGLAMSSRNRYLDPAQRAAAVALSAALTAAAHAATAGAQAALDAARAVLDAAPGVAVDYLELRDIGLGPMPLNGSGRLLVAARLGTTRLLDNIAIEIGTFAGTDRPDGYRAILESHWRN

Compound	inhibition
O=C(CCSc1nc(-c2ccco2)cc(C(F)(F)F)n1)Nc1ccc2c(c1)OCO2	0% (inactive)
CCCNC(=O)NC1C(NC(=O)NCCC)N(C)C(=O)N1C (configuration not stated)	5% (inactive)
O=C(CN1C(=O)CCSc2ccccc21)Nc1ccc(F)cc1	1% (inactive)
NS(=O)(=O)c1ccc(CCNC(=O)CCC2COc3ccccc3O2)cc1 (configuration not stated)	0% (inactive)
COCCN(C(=O)c1csnn1)C(C(=O)NC1CCCCC1)c1cccs1 (configuration not stated)	2% (inactive)
Cc1onc(-c2ccccc2Cl)c1C(=O)NCc1cccnc1	0% (inactive)
CCC(=O)N1CCNC(=O)C1CC(=O)Nc1ccc(C)c(Cl)c1 (configuration not stated)	0% (inactive)
O=c1sc(Nc2ccccc2)nc2ccsc12	0% (inactive)
O=C(CN1CCCC1)Nc1ccc(NC(=O)Nc2ccccc2)cc1	0% (inactive)
COc1c2ccoc2nc2c(OC)c(OCC(O)C(C)(C)O)ccc12 (configuration not stated)	0% (inactive)
O=C(Nc1ccc(F)cc1F)NC1CC(=O)N(Cc2ccccc2)C1 (configuration not stated)	1% (inactive)
Cn1c(=O)c2c(nc(SCC(=O)NCc3ccco3)n2C)n(C)c1=O	0% (inactive)
COc1ccccc1OCC(=O)Nc1cccc(-c2nc3ccccc3o2)c1	0% (inactive)
CCOc1ccc(C(=O)CN2CCN(S(=O)(=O)c3ccc(OC)cc3)CC2)cc1	1% (inactive)
COc1ccc(NC(=O)CSc2nnc(Cc3cccn3C)n2-c2ccc(F)cc2)cc1	0% (inactive)
Cc1nnc(SCC(=O)N2CC(=O)Nc3ccccc32)n1-c1ccccc1	2% (inactive)
CSC1CCCCC1(O)CSc1nc2c(cc1C#N)CCCC2 (configuration not stated)	4% (inactive)
